Screening data as filed in PubChem.
Shown are actives, neighbours in structure and some others; about 3.5% of the full set was active somewhere.
DNMT1 inh: human DNMT1 methyltransferase inhibitors, primary screen, biochemical, molecular beacon, fluorescence, HinP1I cleavage, uHTS | DNA (cytosine-5)-methyltransferase 1 (Homo sapiens), P26358 | inhibition (reported as % activation of signal), % at 10 µM | hit rate 0.83% among 360,000; in the data active means inhibition above about 50%
UHRF1 MBD2 ctr: UHRF1 methylated DNA binding inhibitors, primary screen, counter-screen for MBD2 inhibitor project, biochemical, TR-FRET, human UHRF1, single concentration; AID 687016, 2013; hit rate 0.75% among 370,000; inhibition, % at 4.4 µM; UHRF1 binding to methylated oligo; E3 ubiquitin-protein ligase UHRF1 (Homo sapiens), Q96T88;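 further: UHRF1 SRA domain binding a hemimethylated CpG hairpin DNA probe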
LEDGF integ inh: blockers of LEDGF/p75-dependent integrase strand transfer – biochemical, TR-FRET, high throughput, primary screen. HIV-1 integrase (with human LEDGF/p75). TR-FRET IN-LEDGF/p75 DNA integration, Eu/Cy5. inhibition, % at 3.7 µM. hit rate 0.64% among 370,000. AID 743269, 2014;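 active means inhibition above the screen-wide mean plus 3 SD, cut at about 13% in these data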;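 further: signal is the Cy5 over europium emission ratio at 671 and 618 nm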
PG9 binder: binders of HIV-1 gp120 antibody PG9, primary screen, biochemical, TR-FRET. HIV-1 gp120 / PG9 antibody interaction. TR-FRET gp120-PG9 antibody binding. inhibition, % at 6.7 µM. hit rate 0.43% among 360,000. AID 624416, 2012; in the data active means inhibition above about 8.5%
rCAG RNA binder: binders of r(CAG) RNA repeats, primary screen, biochemical, fluorescence; r(CAG) RNA repeat, TO-PRO-1 dye displacement fluorescence; inhibition, % at 3 µM; hit rate 1.3% among 370,000;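 active means inhibition above the plate cutoff, the mean of all test compounds on that plate plus 3 SD, cut at about 35% in these data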;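 further: higher means more dye released from RNA so lower well fluorescence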
MBD2 inh: inhibitors of MBD2 binding to methylated DNA, primary screen, biochemical, TR-FRET, DNA-binding domain, human; Methyl-CpG-binding domain protein 2 (Homo sapiens), Q9UBB5; MBD2 binding to methylated oligonucleotide; inhibition, % at 4.4 µM; hit rate 0.31% among 370,000; AID 686964, 2013; in the data active means inhibition above about 13%
UHRF1 ctr MBD2: UHRF1 methylated DNA binding inhibitors, counter-screen for MBD2 inhibitor project, biochemical, TR-FRET, human UHRF1; shares compounds with MBD2 inh; UHRF1 binding to methylated oligonucleotide; inhibition, % at 4.4 µM; hit rate 25% among 1,000; AID 720530, 2013;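 further: UHRF1 SRA domain binding a labeled hemimethylated CpG hairpin DNA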
MBD2 confirm: inhibitors of MBD2 binding to methylated DNA, confirmation, biochemical, TR-FRET, DNA-binding domain, human | TR-FRET MBD2-DBD binding to methylated oligonucleotide | shares compounds with MBD2 inh | hit rate 26% among 1,000 | inhibition, % at 4.4 µM; in the data active means inhibition above about 14%
Hits are given with their value; – = inactive; · = no result given; ! = repeats disagree. Unless noted, no stated cut-off is given here; in the data, active means inhibition above about 21%; inactive means the rest.

SMILES | DNMT1 inh | UHRF1 MBD2 ctr | LEDGF integ inh | PG9 binder | rCAG RNA binder | MBD2 inh | UHRF1 ctr MBD2 | MBD2 confirm
CCCn1cc(C(=O)N(C)C2CCCN(Cc3ccccc3F)C2)c(C)n1 (configuration not stated) | – | – | – | – | – | – | · | ·
COc1ccc(/C=C\c2nc(O)c([N+](=O)[O-])c(=O)[nH]2)cc1O | – | – | – | – | – | 39 | – | –
COc1ccc(CNC(=O)O[C@H]2C[C@@H]3C(=O)N(c4ccccc4)C(=O)[C@@H]3[C@@H]3CN(S(=O)(=O)c4ccc(C)cc4)C[C@]23O)cc1OC | – | – | – | – | – | – | · | ·
COc1cccc(C(=O)Nc2ccc(Oc3cccc(C(F)(F)F)c3)nc2)c1 | – | – | – | – | – | 14 | – | –
CCN(CC)C(=S)NC(=O)c1ccc(F)cc1 | – | – | – | – | – | 27 | – | –
Cc1ccc2c(c1)CCCN2C(=O)CCc1nc2ccccc2c(=O)[nH]1 | – | – | – | – | – | – | · | ·
CNc1cncc(-c2ccc(CN(C)C)cc2)n1 | – | – | – | – | – | – | · | ·
COc1ccccc1CNC(=O)c1c(N)n(CCCN2CCOCC2)c2nc3ccccc3nc12 | – | – | – | – | – | – | · | ·
Cc1cccc(NC(=O)COC(=O)CNC(=O)C2CCCCC2)c1 | – | – | – | – | – | – | · | ·
CC(=O)c1sc(-c2ccc(F)cc2)cc1NS(=O)(=O)c1ccc(C)cc1 | – | – | – | – | – | – | · | ·
Cn1c(=O)n(CCOc2ccccc2Cl)c2ccccc21 | – | – | – | – | – | – | · | ·
CCOC(=O)c1cnc2c(cnn2C)c1NCc1ccc(OC)cc1 | – | – | – | – | – | 44 | – | –
COc1ccc(NC(=O)CSc2nc3[nH]ncc3c(=O)n2-c2ccccc2OC)cc1OC | – | 26 | – | – | – | 17 | – | –
O=C(COC(=O)CN1C(=O)c2ccccc2C1=O)Nc1ccccc1[N+](=O)[O-] | – | 24 | – | – | – | 19 | – | –
Cc1cc2[nH]c3c(c[n+](C)c4ccccc34)c2cc1C | – | 51 | – | – | – | 83 | 60 | 88
Cc1nc(SCc2cccc(F)c2)[nH]c(=O)c1C#N | – | – | – | – | – | – | · | ·
CCN(CC)CCNC(=O)C1c2cc(OC)c(OC)cc2C(=O)N(C)C1c1cccs1 (configuration not stated) | – | – | – | – | – | 42 | – | –
CCCCN(CCCC)Cc1cc(=O)oc2ccccc12 | – | – | – | – | – | – | · | ·
Cc1ccc(Br)cc1S(=O)(=O)Nc1cccnc1 | – | 36 | – | – | – | 18 | – | –
O=C(Cn1cccc1C(=O)c1ccccc1)NCCc1ccccc1 | – | – | – | – | – | – | · | ·
COC(=O)C[C@H]1C[C@H]2c3cc(NS(=O)(=O)c4ccc(OC)cc4)ccc3O[C@H]2[C@H](CO)O1 | – | – | – | – | – | 21 | – | –
CCc1nc2c(OCc3cccc(OC)c3)cccn2c1N(C)C(=O)c1ccccc1F | – | – | – | – | – | 26 | – | –
COc1ccc([C@H]2CC(=O)C[C@@H](CCn3cc(-c4ccccn4)nn3)O2)cc1 | · | – | – | – | – | – | · | ·
COCCNc1ncnc2c1ncn2[C@H]1CN(Cc2ccco2)C[C@@H](CO)O1 | – | – | – | – | – | 24 | – | –
COC(=O)c1nc(-c2ccccc2)nc(-c2ccccc2)c1C(=O)OC | – | – | – | – | – | – | · | ·
SMILES | DNMT1 inh | UHRF1 MBD2 ctr | LEDGF integ inh | PG9 binder | rCAG RNA binder | MBD2 inh | UHRF1 ctr MBD2 | MBD2 confirm
COc1ccc(-c2[nH]nc3oc(=O)cc(C)c23)cc1 | – | – | – | – | – | 14 | – | –
CCCCCCSc1ccc([C@H]2N[C@@](Cc3ccccc3)(C(=O)OC)[C@H]3C(=O)N(C)C(=O)[C@@H]23)cc1 | – | – | – | – | – | 14 | – | –
O=[N+]([O-])c1ccccc1S(=O)(=O)Nc1cccc(-c2ccc(N3CCOCC3)nn2)c1 | – | – | – | – | – | – | · | ·
CCn1c(COc2ccccc2)nnc1SCC(=O)CC(=O)Nc1ccccc1OC | – | – | – | – | – | – | · | ·
CCN(Cc1ccccc1)S(=O)(=O)c1c(C)[nH]c(C)c1C(=O)N1CCCCC1 | – | – | – | – | – | 14 | – | –
Cc1ccccc1OCC(=O)NS(=O)(=O)c1ccc(Cl)cc1 | – | – | – | – | – | 14 | – | –
CCOC(=O)C1=C(COC(=O)C2CC(=O)N(c3ccc(C)cc3)C2)NC(=O)NC1C (configuration not stated) | – | 37 | – | – | – | 14 | – | –
Cc1c(C(=O)Nc2cccc(F)c2)cnn1-c1ccccc1 | – | – | – | – | – | 13 | – | –
C=CCN1[C@H](C)COc2cc(F)ccc2S1(=O)=O | · | – | – | · | – | – | · | ·
Cc1c(NS(=O)(=O)c2ccc3c(c2)OCCO3)cccc1-c1nc2cccnc2s1 | – | – | – | – | – | – | · | ·
NS(=O)(=O)c1ccc(CCNC(=O)c2ccc3nccnc3c2)cc1 | – | – | – | – | – | 15 | 34 | 26
Cc1ccc(S(=O)(=O)NNC(=O)c2ccncc2)cc1 | – | – | – | – | – | 23 | – | –
CC1Cc2ccccc2N1S(=O)(=O)c1ccc2c(c1)n(C)c(=O)c(=O)n2C (configuration not stated) | – | – | – | – | – | 14 | – | –
CC12CCC(C(N)=O)(c3nc4ccccc4nc31)C2(C)C (configuration not stated) | – | – | – | – | – | 13 | – | –
O=C1C2C(C(=O)N1/N=C/c1ccc([N+](=O)[O-])o1)C1C=CC2C12CC2 (configuration not stated) | – | – | – | – | – | – | · | ·
CCOC(=O)c1cccc(NC(=O)c2cc3ccccc3o2)c1 | – | – | – | – | – | – | · | ·
O=C(Nc1cnc2ccccc2c1)N1CCOCC1 | – | – | – | – | – | 16 | – | –
COc1cc(/C=C2\SC(=O)N(CCN)C2=O)ccc1OS(=O)(=O)c1cc(C)ccc1C | – | – | – | – | – | – | · | ·
